# Measured values taken from PubChem BioAssay AID1159580 (chemical genetic matrix, 2015).
# Hit rate of the full screen: of about 5,500 compounds, about 2,000 (36%) were called active. About 18% were inconclusive and are not listed. Some of the results follow. Unmarked numbers belong to inactive results. Rule as the data show it: active = normalized growth mostly below about 0.91 (no sharp cut-off); inconclusive = no clear call, values can overlap the other calls; inactive = mostly above about 0.92.
# Test: chemical genetic growth profiling, strain panel (AID 1159580);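 also: tested at 20 µM; growth read once vehicle control cultures reached saturation at 30 °C; 1 = growth at the plate median or of vehicle wells; lower values mean less growth of the strain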
# Conditions: S. cerevisiae deletion strains, growth OD
smiles,measurement,setting,value
COc1ccc(-c2oc3cc(OC)c(OC)c(OC)c3c(=O)c2OC)cc1,normalized growth,"locus YAL021C, strain ccr4, active compounds read low",0.993
same,normalized growth,"locus YAL026C, strain drs2, active compounds read low",0.881 (active)
same,normalized growth,"locus YAL030W, strain snc1, active compounds read low",0.979
same,normalized growth,"locus YBL061C, strain skt5, active compounds read low",0.911 (active)
same,normalized growth,"locus YBR009C, strain hhf1, active compounds read low",0.899 (active)
same,normalized growth,"locus YBR023C, strain chs3, active compounds read low",0.919
same,normalized growth,"locus YBR171W, strain sec66, active compounds read low",0.978
same,normalized growth,"locus YBR231C, strain swc5, active compounds read low",0.93
same,normalized growth,"locus YBR279W, strain paf1, active compounds read low",0.982
same,normalized growth,"locus YCL011C, strain gbp2, active compounds read low",0.955
same,normalized growth,"locus YCL016C, strain dcc1, active compounds read low",0.948
same,normalized growth,"locus YCL061C, strain MRC1, active compounds read low",0.964
same,normalized growth,"locus YCL069W, strain vba3, active compounds read low",0.993
same,normalized growth,"locus YCR088W, strain abp1, active compounds read low",0.991
same,normalized growth,"locus YDL005C, strain med2, active compounds read low",0.982
same,normalized growth,"locus YDL040C, strain nat1, active compounds read low",0.984
same,normalized growth,"locus YDR001C, strain nth1, active compounds read low",0.982
same,normalized growth,"locus YDR069C, strain doa4, active compounds read low",0.987
same,normalized growth,"locus YDR137W, strain rgp1, active compounds read low",0.797 (active)
same,normalized growth,"locus YDR159W, strain sac3, active compounds read low",0.982
same,normalized growth,"locus YDR195W, strain ref2",1.04
same,normalized growth,"locus YDR297W, strain sur2, active compounds read low",0.976
same,normalized growth,"locus YDR334W, strain swr1, active compounds read low",0.98
same,normalized growth,"locus YDR335W, strain msn5, active compounds read low",0.985
same,normalized growth,"locus YDR392W, strain spt3, active compounds read low",0.421 (active)
same,normalized growth,"locus YEL003W, strain gim4, active compounds read low",0.977
same,normalized growth,"locus YEL037C, strain rad23, active compounds read low",0.982
same,normalized growth,"locus YEL061C, strain CIN8 (second series), active compounds read low",0.98
same,normalized growth,"locus YER015W, strain faa2, active compounds read low",0.981
same,normalized growth,"locus YER016W, strain bim1, active compounds read low",0.988
same,normalized growth,"locus YER111C, strain swi4, active compounds read low",0.983
same,normalized growth,"locus YER155C, strain BEM2 (second series), active compounds read low",0.84 (active)
same,normalized growth,"locus YFR010W, strain ubp6, active compounds read low",0.981
same,normalized growth,"locus YGL167C, strain pmr1, active compounds read low",0.976
same,normalized growth,"locus YGL173C, strain kem1, active compounds read low",0.97
same,normalized growth,"locus YGL227W, strain vid30, active compounds read low",0.987
same,normalized growth,"locus YGL240W, strain doc1, active compounds read low",0.959
same,normalized growth,"locus YGL253W, strain hxk2, active compounds read low",0.89 (active)
same,normalized growth,"locus YHR013C, strain ard1, active compounds read low",0.87
same,normalized growth,"locus YHR027C, strain rpn1, active compounds read low",0.983
same,normalized growth,"locus YHR030C, strain SLT2, active compounds read low",1.02
same,normalized growth,"locus YHR079C, strain IRE1, active compounds read low",1.02
same,normalized growth,"locus YHR142W, strain chs7, active compounds read low",0.718 (active)
same,normalized growth,"locus YJL092W, strain hpr5, active compounds read low",0.984
same,normalized growth,"locus YJL095W, strain BCK1 (second series), active compounds read low",0.972
same,normalized growth,"locus YJL095W, strain BCK1, active compounds read low",0.959
same,normalized growth,"locus YJL115W, strain asf1, active compounds read low",0.997
same,normalized growth,"locus YJL129C, strain trk1, active compounds read low",0.907
same,normalized growth,"locus YJL154C, strain vps35, active compounds read low",0.994
same,normalized growth,"locus YJL164C, strain tpk1, active compounds read low",0.928
same,normalized growth,"locus YJL166W, strain qcr8, active compounds read low",0.934
same,normalized growth,"locus YJL187C, strain SWE1, active compounds read low",0.98
same,normalized growth,"locus YJR066W, strain TOR1, active compounds read low",0.967
same,normalized growth,"locus YKL160W, strain elf1, active compounds read low",0.945
same,normalized growth,"locus YKR026C, strain gcn3, active compounds read low",0.978
same,normalized growth,"locus YKR091W, strain srl3, active compounds read low",0.99
same,normalized growth,"locus YLL001W, strain dnm1, active compounds read low",0.953
same,normalized growth,"locus YLL026W, active compounds read low",0.983
same,normalized growth,"locus YLL041C, strain sdh2, active compounds read low",0.985
same,normalized growth,"locus YLR027C, strain aat2, active compounds read low",0.96
same,normalized growth,"locus YLR113W, strain HOG1, active compounds read low",0.887
same,normalized growth,"locus YLR221C, strain rsa3, active compounds read low",0.907 (active)
same,normalized growth,"locus YLR258W, strain gsy2, active compounds read low",0.967
same,normalized growth,"locus YLR262C, strain YPT6 (second series), active compounds read low",0.795 (active)
same,normalized growth,"locus YLR320W, strain mms22, active compounds read low",0.815 (active)
same,normalized growth,"locus YLR342W, strain FKS1, active compounds read low",0.989
same,normalized growth,"locus YLR357W, strain rsc2, active compounds read low",0.896
same,normalized growth,"locus YLR370C, strain arc18, active compounds read low",0.969
same,normalized growth,"locus YLR384C, strain iki3, active compounds read low",0.974
same,normalized growth,"locus YML120C, strain ndi1, active compounds read low",0.966
same,normalized growth,"locus YMR058W, strain fet3, active compounds read low",0.959
same,normalized growth,"locus YMR125W, strain sto1, active compounds read low",0.96
same,normalized growth,"locus YMR129W, active compounds read low",0.992
same,normalized growth,"locus YMR205C, strain PFK2, active compounds read low",0.926
same,normalized growth,"locus YMR231W, strain pep5, active compounds read low",1
same,normalized growth,"locus YNL071W, strain lat1, active compounds read low",0.734 (active)
same,normalized growth,"locus YNL183C, strain NPR1, active compounds read low",0.928
same,normalized growth,"locus YNL209W, strain ssb2, active compounds read low",0.989
same,normalized growth,"locus YNL248C, strain rpa49, active compounds read low",0.984
same,normalized growth,"locus YNL322C, strain KRE1 (second series), active compounds read low",0.98
same,normalized growth,"locus YNR049C, strain mso1, active compounds read low",0.991
same,normalized growth,"locus YOR001W, strain rrp6, active compounds read low",0.978
same,normalized growth,"locus YOR070C, strain gyp1, active compounds read low",0.978
same,normalized growth,"locus YOR080W, strain dia2, active compounds read low",0.991
same,normalized growth,"locus YOR083W, strain WHI5, active compounds read low",0.915
same,normalized growth,"locus YOR106W, strain vam3, active compounds read low",0.942
same,normalized growth,"locus YOR231W, strain MKK1, active compounds read low",1.02
same,normalized growth,"locus YOR265W, strain rbl2, active compounds read low",0.968
same,normalized growth,"locus YOR270C, strain vph1, active compounds read low",0.785
same,normalized growth,"locus YOR290C, strain snf2, active compounds read low",0.88
same,normalized growth,"locus YPL051W, strain arl3, active compounds read low",0.927
same,normalized growth,"locus YPL078C, strain atp4, active compounds read low",0.93
same,normalized growth,"locus YPL106C, strain sse1, active compounds read low",0.944
same,normalized growth,"locus YPL240C, strain hsp82, active compounds read low",0.969
same,normalized growth,"locus YPL256C, strain CLN2, active compounds read low",1.04
